Test results from PMC5540273 (PLoS ONE, 2017).

Assays:
Conditions in all cases: concentration: 1 μM, replicates: in singlicate; n = 1
MST1R = test system: MST1R
MST1 = test system: T1, MST1
T1 construct: gene STK4

MST2 = test system: T2, MST2
T2 construct: gene STK3

MST3 = test system: T3, MST3
T3 construct: gene STK24

MST4 = test system: MST4
MTOR = test system: MTOR
MUSK = test system: MUSK
MYLK2 = test system: MYLK2
MYLK4 = test system: MYLK4
MYLK = test system: MYLK
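Further: KINOMEscan kinase panel screen.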

| Compound | %Inh (MST1R) [%] | %Inh (MST1) [%] | %Inh (MST2) [%] | %Inh (MST3) [%] | %Inh (MST4) [%] | %Inh (MTOR) [%] | %Inh (MUSK) [%] | %Inh (MYLK2) [%] | %Inh (MYLK4) [%] | %Inh (MYLK) [%] |
| --- | --- | --- | --- | --- | --- | --- | --- | --- | --- | --- |
| COc1ccc(Nc2nccc(N3CCC(NC(=O)C(C)c4ccc(Cl)cc4)CC3)n2)cc1 (centres unmarked) [GSK1379812] | 54 | 44 | 0 | 0 | 0 | 3 | 0 | 6 | 6 | 4 |
| COc1nccc(-c2c(-c3ccc(F)cc3)ncn2CCCN2CCOCC2)n1 [SB-282852] | 0 | 0 | 22 | 0 | 0 | 0 | 0 | 56 | 0 | 18 |
| COc1ccc(-c2coc3ccc(-c4nnc(C)o4)cc23)cc1 | 0 | 0 | 0 | 0 | 0 | 5 | 4 | 18 | 14 | 0 |
| CN1c2ccc(-c3ccc(C(N)=O)cc3)cc2-c2[nH]ncc2S1(=O)=O | 0 | 0 | 0 | 0 | 2 | 14 | 0 | 0 | 0 | 73 |
| Cc1ccc(NC(=O)Nc2ccccc2)cc1-c1ccc(C(=O)Nc2ccncc2)cc1 [GSK1398471] | 29 | 0 | 0 | 0 | 0 | 0 | 4 | 0 | 3 | 20 |
